The values below come from PubChem BioAssay (NCATS).

Records with an inconclusive call do not appear. Values without a mark were called inactive. Active and inactive are the calls of the source. Calls follow the shape of the dose curve; as a rule, active = well fitted cell-killing curve with a large enough effect; inconclusive = small, poorly fitted or top-dose-only effect, or effect the other way; inactive = no such curve, though single readings can be large or run the other way.
Potency is read from the fitted curve at half-maximal effect.

A short description of this experiment: Viability qHTS for spleen associated tyrosine kinase inhibitor (SYKi) drug resistant MV4-11 cells (AID 1963824). Also: nearly all actives have a fitted effect of over 35% in size. Particulars: SYKi-resistant MV4-11 viability, CellTiter-Glo, 72 h; series mostly up to 45 µM; viability, % of control: at the top concentration. The method, boiled down: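 SYK-inhibitor-resistant MV4-11 AML cells were seeded at 500 per well onto compound and cultured 72 hours (37 °C, 5% CO2). CellTiter-Glo was then added, and after 10 min at room temperature, luminescence gave viability.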
Take `CC(C)n1nc(Cc2cccc3ccccc23)c2c(N)ncnc21`: the Potency was 8.2 µM (active).
Still for that read-out and setting: the same measure for `Cc1ccc2c(Nc3ccc(Cl)cc3)nccc2c1Nc1ncccc1-c1ncnc2nc[nH]c12`: 2.31 µM (active); for `C/C(=C\C(=O)C(C)C1CCC2C3=C(CCC21C)C1(C)CCC(=O)C(C)(C)C1(O)CC3)C(C)(C)O` (stereo not given): 10 µM (active).
On to `Cc1c(CN(C)C(=O)/C=C/c2cnc3c(c2)CCC(=O)N3)oc2ccccc12`, for which the “viability, % of control” value is 89%.
Regarding `Cn1c(CO)c(-c2ccccc2)c2cc([N+](=O)[O-])ccc21`, the Potency is 23.1 µM (active).
`CCCCC(=O)N1c2ccccc2NC2=C(C(=O)CCC2)C1c1ccccc1Cl` (stereo not given): the Potency is 8.2 µM (active).
With `CN(C)c1nc2c(Br)c(Br)c(Br)c(Br)c2[nH]1`, the Potency is 8.2 µM (active).
With `C=C1CCC[C@]2(C)CC[C@@H](C(=C)C(=O)O)[C@H](O)[C@@H]12`, the “viability, % of control” value is 65.9%.
The same measure, in the same setting: the same measure for `COC(=O)C1=CO[C@@H](O[C@@H]2O[C@H](CO)[C@@H](O)[C@H](O)[C@H]2O)[C@@H]2[C@@H](C)[C@@H](O)C(O)[C@H]12` (stereo not given in full): 115% [at 17.3 µM].
With `C=C1C(=O)O[C@@H]2[C@H]1[C@H](O)C[C@]1(C)[C@@H](O)CC=C(C)[C@@H]21`, the Potency is 4.11 µM (active).
In the case of `COC(=O)CC(O)CC(O)/C=C/c1c(C)ccc2c1C(OC(C)=O)CC(C)C2` (stereo not given), the Potency is 1.8 µM (active).
The same measure, in the same setting: for `CN(CC1COCCO1)S(=O)(=O)Nc1ccc2ccc3ncc(-c4cnn(C)c4)cc3c(=O)c2c1` (stereo not given) the value was 0.651 µM (active).
In the case of `CC1(C)O[C@H]2CC(=O)OC[C@@]23C1=C(O)C(=O)[C@]1(C)C3CC[C@@]2(C)[C@H](c3ccoc3)OC(=O)[C@H]3O[C@]321` (stereo not given in full), the “viability, % of control” value was 83.8% [at 17.3 µM].
Turning to `COc1cc(N2CCC(N3CCN(C)CC3)CC2)ccc1Nc1ncc(Cl)c(-c2c[nH]c3ccccc23)n1`, the Potency is 0.0116 µM (active).
Regarding `CC(=O)O[C@@H]1CC[C@@]2(C)C(CC[C@]3(C)C2[C@H](O)C=C2[C@H]4[C@@H](C)[C@H](C)CC[C@]4(C)CC[C@]23C)[C@@]1(C)C(=O)O` (stereo not given in full), the Potency is 7.09 µM (active).
For `CC1(C)CC[C@]2(C(=O)O[C@@H]3O[C@H](CO)[C@@H](O)[C@H](O)[C@H]3O)CC[C@]3(C)C(=CCC4[C@@]5(C)C[C@@H](O)[C@H](O)[C@@](C)(CO)C5CC[C@]43C)C2[C@@H]1O` (stereo not given in full), the “viability, % of control” value is 79.1% [at 17.3 µM].
Same read-out and setting: the same measure for `Cc1cccc(Oc2cnc(=O)[nH]c2)c1`: 82.9%; for `CC(=O)O[C@H]1C[C@@]2(C)[C@@H](CC[C@H]3[C@@]4(C)C=CC(=O)[C@@H](C)[C@@H]4[C@H](OC(C)=O)C(=O)[C@@]32C)/C1=C(\CCC=C(C)C)C(=O)O`: 104% [at 17.3 µM].
With `CC(C)(O)C(=O)N1CCN(c2ccc(C(F)(F)F)c(C3=C(c4c[nH]c5ccccc45)C(=O)NC3=O)c2)CC1`, the Potency is 0.366 µM (active).
On to `CCC(C)/C=C(C)/C=C/C1=CC2=C(Cl)C(=O)C(C)(OC(C)=O)C(=O)C2=CN1C(CCC(=O)O)C(=O)O` (stereo not given), for which the “viability, % of control” value is 76.2% [at 17.3 µM].
On the same count and under the same terms, for `O=C1NC(Cc2c[nH]c3ccccc23)C(=O)NC1Cc1c[nH]c2ccccc12` (stereo not given) the value was 79.4%.
Take `Nc1ncnc2c1nc(N)n2[C@@H]1O[C@H](CO)[C@@H](O)[C@H]1O`: the Potency is 0.517 µM (active).
Still for that read-out and setting: the same measure for `C/C=C(/C)C(=O)O[C@H]1[C@H](OC(=O)/C(C)=C\C)[C@@]23C(CC1(C)C)[C@]1(CCC4[C@@]5(C)CC[C@H](O[C@@H]6O[C@H](C(=O)O)[C@@H](O)[C@H](O[C@@H]7O[C@H](CO)[C@H](O)[C@H](O)[C@H]7O[C@@H]7O[C@@H](C)[C@H](O)[C@@H](O)[C@H]7O[C@@H]7OC[C@@H](O)[C@H](O)[C@H]7O)[C@H]6O[C@@H]6O[C@H](CO)[C@H](O)[C@H](O)[C@H]6O)C(C)(C)C5CC[C@@]4(C)[C@]1(C)C[C@H]2O)O[C@H]3O` (stereo not given in full): 0.776 µM (active).
`COc1ccc([C@H]2CNC(=O)C2)cc1OC1CCCC1`: the “viability, % of control” value was 96.2%.
In the case of `CC(=O)OC12CC(C)C(O)C1/C=C(/COC1OC(CO)C(O)C(O)C1O)CCC1C(/C=C(\C)C2=O)C1(C)C` (stereo not given), the “viability, % of control” value was 94.3% [at 17.3 µM].
On the same count and under the same terms, for `CC(=O)O[C@H]1C[C@@H](O)C(C)(C)C2C[C@@H](OC(C)=O)[C@@]3(C)C4=CCC(C(CO)CC(O)C5OC5(C)C)[C@]4(C)CCC3[C@]21C` (stereo not given in full) the value was 59.2% [at 17.3 µM].
In the case of `C=CC(=O)N[C@H]1CCOC[C@H]1Nc1ncc2cc(-c3c(Cl)c(OC)cc(OC)c3Cl)ccc2n1`, the Potency was 20.9 µM (active).
Take `NC(N)=NC(=O)c1cnn(-c2cccc3ncccc23)c1C1CC1`: the Potency is 3.26 µM (active).
`CC(C)C[C@H](CC(=O)NO)C(=O)N[C@H](C(=O)N[C@@H](C)C(=O)NCCN)C(C)(C)C`: the viability, % of control was 90.6% [at 9.25 µM].
As to `CCCNc1ccc2ncc(-c3ccc4[nH]ncc4c3)n2n1`, the Potency was 0.0116 µM (active).
In the case of `COc1ccc2c3c1O[C@H]1C[C@@H](O)C=C[C@@]31CCN(C)C2`, the “viability, % of control” value is 85%.
Regarding `O=C1CCCC2=C1C(c1ncccc1Br)N=C(Nc1nc3ccccc3o1)N2` (stereo not given), the Potency was 2.59 µM (active).
As to `C=C1CC[C@H]2[C@@](C)(CCC[C@@]2(C)C(=O)O)[C@@H]1CCC(C)CCO` (stereo not given in full), the “viability, % of control” value is 74.2%.
In the case of `O=c1[nH]c2ccccc2n1CCN1CCN(c2cccc(C(F)(F)F)c2)CC1`, the Potency was 23.1 µM (active).
Same read-out and setting: for `C/C(=N\NC(=S)N1CCC1)c1ccccn1` the value was 0.0074 µM (active).
In the case of `CC(=O)c1ccc(O[C@@H]2O[C@H](CO)[C@@H](O)[C@H](O)[C@H]2O)cc1`, the “viability, % of control” value was 84.4%.
Turning to `CCC(C)C1NC(=O)C(Cc2ccccc2)NC(=O)C(CCCCCC(=O)C(O)CO)NC(=O)C2CCCCN2C1=O` (stereo not given), the Potency is 1.93 µM (active).
On to `N=C1N=C(N)c2cc3ccccc3cc21`, for which the Potency is 38.6 µM (active).
On the same count and under the same terms, the same measure for `O=S(=O)(Nc1ccc(C(O)(C(F)(F)F)C(F)(F)F)cc1)c1cccs1`: 16.4 µM (active); for `CC(C)n1nc(C#Cc2ccccc2)c2c(N)ncnc21`: 8.2 µM (active).
